Among all 5,500 compounds or so, about 2,000 (36%) were called active. Another 18% or so got no clear call; they are omitted. This is one part of the list. Values without a mark were called inactive. Cut-off read from the data, not from the text of the source: active = normalized growth mostly below about 0.91 (no sharp cut-off); inconclusive = no clear call, values can overlap the other calls; inactive = mostly above about 0.92.
Test: chemical genetic growth profiling, strain panel (AID 1159580);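 note: tested at 20 µM; growth read once vehicle control cultures reached saturation at 30 °C; 1 = growth at the plate median or of vehicle wells; lower values mean less growth of the strain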
Details: S. cerevisiae deletion strains, growth OD

## OC(CNCc1ccc(Cl)cc1)CO/N=C\C1=C(Cl)c2cc(Cl)ccc2OC1 (stereo not given)
Locus YAR019C, strain CDC15, active compounds read low
  normalized growth: 0.962
Locus YBL105C, strain PKC1, active compounds read low
  normalized growth: 0.981
Locus YBR135W, strain CKS1, active compounds read low
  normalized growth: 0.981
Locus YBR136W, strain MEC1, active compounds read low
  normalized growth: 0.957
Locus YBR160W, strain CDC28, active compounds read low
  normalized growth: 0.988
Locus YDL017W, strain CDC7, active compounds read low
  normalized growth: 0.986
Locus YDL028C, strain MPS1, active compounds read low
  normalized growth: 0.975
Locus YDL101C, strain DUN1, active compounds read low
  normalized growth: 0.987
Locus YDL108W, strain KIN28, active compounds read low
  normalized growth: 0.967
Locus YDL132W, strain cdc53, active compounds read low
  normalized growth: 0.979
Locus YDL214C, strain PRR2, active compounds read low
  normalized growth: 0.925
Locus YDR052C, strain DBF4, active compounds read low
  normalized growth: 0.989
Locus YDR054C, strain cdc34, active compounds read low
  normalized growth: 0.98
Locus YDR226W, strain ADK1, active compounds read low
  normalized growth: 0.97
Locus YDR477W, strain SNF1, active compounds read low
  normalized growth: 0.974
Locus YER123W, strain YCK3, active compounds read low
  normalized growth: 0.867
Locus YER133W, strain GLC7, active compounds read low
  normalized growth: 0.933
Locus YFL009W, strain cdc4, active compounds read low
  normalized growth: 0.976
Locus YFL029C, strain CAK1, active compounds read low
  normalized growth: 0.963
Locus YFR003C, strain YPI1, active compounds read low
  normalized growth: 0.981
Locus YFR019W, strain FAB1, active compounds read low
  normalized growth: 0.921
Locus YFR028C, strain CDC14, active compounds read low
  normalized growth: 0.96
Locus YGR040W, strain KSS1, active compounds read low
  normalized growth: 0.97
Locus YGR052W, strain FMP48, active compounds read low
  normalized growth: 1
Locus YGR092W, strain DBF2, active compounds read low
  normalized growth: 0.928
Locus YHR030C, strain SLT2, active compounds read low
  normalized growth: 0.871
Locus YHR079C, strain IRE1, active compounds read low
  normalized growth: 0.931
Locus YHR082C, strain KSP1, active compounds read low
  normalized growth: 0.966
Locus YHR205W, strain SCH9, active compounds read low
  normalized growth: 0.949
Locus YIL147C, strain SLN1, active compounds read low
  normalized growth: 0.969
Locus YJL095W, strain BCK1, active compounds read low
  normalized growth: 0.915
Locus YJL128C, strain PBS2, active compounds read low
  normalized growth: 0.933
Locus YJL157C, strain FAR1, active compounds read low
  normalized growth: 0.971
Locus YJR016C, strain ILV3, active compounds read low
  normalized growth: 0.991
Locus YJR066W, strain TOR1 (second series), active compounds read low
  normalized growth: 1
Locus YJR066W, strain TOR1, active compounds read low
  normalized growth: 0.944
Locus YKL048C, strain ELM1, active compounds read low
  normalized growth: 0.931
Locus YKL067W, strain YNK1, active compounds read low
  normalized growth: 0.937
Locus YKL101W, strain HSL1, active compounds read low
  normalized growth: 0.923
Locus YKL193C, strain SDS22, active compounds read low
  normalized growth: 0.981
Locus YKL203C, strain TOR2, active compounds read low
  normalized growth: 0.983
Locus YLR113W, strain HOG1, active compounds read low
  normalized growth: 0.87
Locus YLR133W, strain CKI1, active compounds read low
  normalized growth: 0.96
Locus YLR403W, strain SFP1, active compounds read low
  normalized growth: 0.996
Locus YML070W, strain DAK1, active compounds read low
  normalized growth: 0.924
Locus YMR001C, strain CDC5, active compounds read low
  normalized growth: 0.985
Locus YMR205C, strain PFK2 (second series), active compounds read low
  normalized growth: 0.949
Locus YMR277W, strain FCP1, active compounds read low
  normalized growth: 0.981
Locus YNL006W, strain LST8, active compounds read low
  normalized growth: 0.99
Locus YNL020C, strain ARK1, active compounds read low
  normalized growth: 0.963
Locus YNL161W, strain CBK1, active compounds read low
  normalized growth: 0.983
Locus YNL183C, strain NPR1, active compounds read low
  normalized growth: 0.932
Locus YNL207W, strain RIO2, active compounds read low
  normalized growth: 0.97
Locus YNL222W, strain SSU72, active compounds read low
  normalized growth: 0.979
Locus YNL307C, strain MCK1 (second series), active compounds read low
  normalized growth: 0.934
Locus YOL078W, strain AVO1, active compounds read low
  normalized growth: 0.984
Locus YOL136C, strain PFK27, active compounds read low
  normalized growth: 0.921
Locus YOR061W, strain CKA2, active compounds read low
  normalized growth: 0.969
Locus YOR119C, strain RIO1, active compounds read low
  normalized growth: 0.957
Locus YOR231W, strain MKK1, active compounds read low
  normalized growth: 0.918
Locus YOR329C, strain SCD5, active compounds read low
  normalized growth: 0.977
Locus YPL031C, strain PHO85, active compounds read low
  normalized growth: 0.975
Locus YPL153C, strain RAD53, active compounds read low
  normalized growth: 0.984
Locus YPL204W, strain HRR25, active compounds read low
  normalized growth: 0.994
Locus YPL209C, strain IPL1, active compounds read low
  normalized growth: 0.981
Locus YPL256C, strain CLN2, active compounds read low
  normalized growth: 0.864
Locus YPR025C, strain CCL1, active compounds read low
  normalized growth: 0.981
Locus YPR106W, strain ISR1, active compounds read low
  normalized growth: 0.963
Locus YPR111W, strain DBF20, active compounds read low
  normalized growth: 0.962
Strain NNK1, active compounds read low
  normalized growth: 0.959
Strain TSCII, active compounds read low
  normalized growth: 0.979

## CC1(C)CCC2=C(O1)c1ccccc1C(=O)C2=O
Locus YAL013W, strain DEP1, active compounds read low
  normalized growth: 0.879 (active)
Locus YAL040C, strain CLN3, active compounds read low
  normalized growth: 1.02
Locus YCL061C, strain MRC1 (second series), active compounds read low
  normalized growth: 0.876 (active)
Locus YDR150W, strain NUM1, active compounds read low
  normalized growth: 0.857 (active)
Locus YDR363W, strain ESC2, active compounds read low
  normalized growth: 0.706 (active)
Locus YER002W, strain NOP16, active compounds read low
  normalized growth: 1
Locus YGR078C, strain PAC10, active compounds read low
  normalized growth: 0.977
Locus YMR263W, strain SAP30, active compounds read low
  normalized growth: 0.956
Locus YNL175C, strain NOP13, active compounds read low
  normalized growth: 0.973
Locus YNL197C, strain WHI3, active compounds read low
  normalized growth: 0.926
Locus YNL224C, strain SQS1, active compounds read low
  normalized growth: 1
Locus YOR083W, strain WHI5 (second series), active compounds read low
  normalized growth: 0.938
Locus YPL055C, strain LGE1, active compounds read low
  normalized growth: 0.769 (active)
Locus YPL241C, strain CIN2, active compounds read low
  normalized growth: 0.861 (active)

Source: PubChem BioAssay AID1159580 (chemical genetic matrix, 2015)
